CYP2C9 inh – blockers of cytochrome P450 2C9 activity – biochemical, luminescence, ADME assay, primary screen; P11712; CYP2C9 Supersomes, luciferin-H conversion; inhibition, % at 5 µM; 20% of 96,000 active;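 active = blocking of liver enzyme CYP2C9 beyond about 50% at 5 µM, limit read from the data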
Target sequence (P11712 whole entry, looked up): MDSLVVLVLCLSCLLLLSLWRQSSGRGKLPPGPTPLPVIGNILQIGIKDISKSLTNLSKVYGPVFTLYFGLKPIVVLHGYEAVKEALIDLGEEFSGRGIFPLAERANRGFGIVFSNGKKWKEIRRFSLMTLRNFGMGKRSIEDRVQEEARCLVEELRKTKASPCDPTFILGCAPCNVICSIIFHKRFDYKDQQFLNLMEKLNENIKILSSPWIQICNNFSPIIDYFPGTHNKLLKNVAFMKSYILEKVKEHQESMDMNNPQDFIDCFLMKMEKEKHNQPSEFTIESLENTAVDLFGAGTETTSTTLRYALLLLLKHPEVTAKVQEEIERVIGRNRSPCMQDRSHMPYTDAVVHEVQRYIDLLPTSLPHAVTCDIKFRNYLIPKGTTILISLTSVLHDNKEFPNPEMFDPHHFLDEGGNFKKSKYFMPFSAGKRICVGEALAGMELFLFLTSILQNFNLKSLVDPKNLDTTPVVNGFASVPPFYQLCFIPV
CYP2C19 inhib – blockers of cytochrome P450 2C19 activity – biochemical, luminescence, ADME assay, primary screen. P33261. CYP2C19 Supersomes, luciferin-H EGE luminescence, 30 min. inhibition, % at 5 µM. 21% of 96,000 active. AID 778, 2007;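 active = CYP2C19 inhibition above a set limit at 5 µM in the primary screen, cut at about 50% in these data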;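 note: plate controls were negative control wells for no effect and 2.5 mM tranylcypromine positive control for full effect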
CYP2C19 act – human CYP2C19 activators, primary screen, biochemical, luminescence | AID 1025, 2008 | 96,000 tested, under 10 active | activation factor at 5 µM | recombinant CYP2C19, luciferin-H EGE luminescence; hits give high values; 0 = fully inhibited enzyme, 1 = untreated enzyme | Cytochrome P450 2C19 (Homo sapiens), P33261;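 active = activation factor of at least 2 at 5 µM in the primary screen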;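 note: 0 = wells with 2.5 mM tranylcypromine and 1 = vehicle-only wells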
Measles CPE – compounds protecting cells from measles virus cytopathic effect, primary screen, measles RdRp inhibitor project, single point, MLSMR library, absorbance; Measles virus-infected cells, CPE protection; 1.5% of 140,000 active; protection (pct of control), % at 4 µM; in the data active = protection mostly above about 24%, no sharp cut-off; inactive = mostly below about 26%
CYP2C9 act – human CYP2C9 activators, primary screen, biochemical, luminescence; Cytochrome P450 2C9 (Homo sapiens), P11712; recombinant CYP2C9, luciferin-H conversion; hits give high values; factor 1 = untreated enzyme, 0 = blocked; activation factor at 5 µM; 1.4% of 96,000 active; AID 1024, 2008;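 active = activation factor of 2 or more for CYP2C9 at a 5 µM dose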;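 note: 0 = sulfaphenazole-blocked wells and 1 = vehicle-only wells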
* marks the source's active call; other numbers are inactive results; x = no result given. Rows were chosen to be rich in hits. Some 22% of all compounds tested hit in one or more screens of this group.

SMILES | CYP2C9 inh | CYP2C19 inhib | CYP2C19 act | Measles CPE | CYP2C9 act
C=CCN(CC=C)CC(O)Cn1c2ccccc2c2ccccc21 (configuration not stated) | 29.6 | 73.1* | 0.3 | 7.8 | 0.7
C=CCc1ccccc1OCC(O)CN1CCN(c2ccc(OC)cc2)CC1 (configuration not stated) | 8.4 | 50.5* | 0.5 | -0.2 | 0.9
CC(=O)Oc1ccc(C(=O)Cc2ccc3ccccc3n2)c(O)c1C | x | x | x | 29.8 | x
Cc1cc(=O)[nH]c(SC(C(=O)O)c2ccccc2)n1 (configuration not stated) | x | x | x | 2.4 | x
CCOC(=O)N1CCN(C(=O)CN(c2cccc(C)c2)S(=O)(=O)c2ccccc2)CC1 | 71.6* | 48.2 | 0.5 | 2.6 | 0.3
COCCNc1ncnc2c1cnn2Cc1ccc(Cl)cc1 | -15.4 | 81.6* | 0.2 | 32.0 | 1.2
COc1cc(/C=C(/C#N)c2nc3ccccc3c(=O)[nH]2)ccc1O | x | x | x | 4.5 | x
CCOC(=O)N1CCN(C(=O)CSc2nnc(-c3ccc(C)c(C)c3)o2)CC1 | 18.2 | -8.8 | 1.1 | 4.3 | 0.8
CCOC(=O)C1=C(C)N(c2ccc(C)cc2)C(=O)/C1=C\c1cccs1 | 6.9 | -10.1 | 1.1 | 2.5 | 0.9
O=C(CCCN1C(=O)c2ccccc2C1=O)NCC1CCCO1 (configuration not stated) | -2.2 | -2.7 | 1 | 14.2 | 1
Cc1occc1-c1nnc(SCCCC(=O)c2ccc(F)cc2)n1C | 54.1* | 71.5* | 0.3 | 2.7 | 0.5
Cc1ccc(-c2noc(C3CCCN(S(=O)(=O)c4ccc(S(=O)(=O)N(C)C)cc4)C3)n2)o1 (configuration not stated) | 82.0* | 21.3 | 0.8 | 3.7 | 0.2
C=C1CSc2nc(=O)c3c4c(sc3n21)CCC4 | -10.4 | 0.6 | 1 | x | 1.1
Cc1ccc(OCCn2c(=O)sc3ccccc32)cc1 | x | x | x | 5.2 | x
Cc1ccc(-c2noc(CCC(=O)NCCc3ccccc3Cl)n2)cc1 | 39.3 | 33.3 | 0.7 | 4.7 | 0.6
CCOC(=O)c1[nH]c2ccccc2c1NC(=O)C(C)(C)C | 40.3 | 1.5 | 1 | 14.5 | 0.6
C=CCOC(=O)C1=C(C)NC(=S)NC1/C=C/c1ccccc1 (configuration not stated) | 64.9* | 60.0* | 0.4 | 9.9 | 0.4
NC(=O)C1(S(=O)(=O)c2ccccc2)CCCCC1 | -2.9 | 37.6 | 0.6 | 4.9 | 1
COC(=O)c1ccccc1NC(=O)NCc1ccco1 | 8.1 | 30.6 | 0.7 | 8.4 | 0.9
CCOCC(=O)Nc1c(C(=O)Nc2ccc(OC)cc2OC)oc2ccccc12 | 70.6* | 22.4 | 0.8 | 5.1 | 0.3
O=C(CSc1nc2ccccc2c(=O)n1-c1ccccc1)NCc1ccco1 | 23.3 | 42.9 | 0.6 | 7.8 | 0.8
CC1=C(C)CC(C(=O)c2ccccc2)C(C(=O)O)C1 (configuration not stated) | -9.6 | -11.6 | 1.1 | 47.7* | 1.1
CCOc1cc2c3c(c1)C1(OCCO1)C(=O)N3C(C)(C)CC2C (configuration not stated) | 16.8 | 33.3 | 0.7 | 3.2 | 0.8
CCOC(=O)C1CCN(CCC(=O)Nc2ccccc2Cl)CC1 | x | x | x | 24.2 | x
Nc1ncnc2nc(SCCc3ccccc3)[nH]c12 | 10.9 | 19.6 | 0.8 | 25.2 | 0.9
SMILES | CYP2C9 inh | CYP2C19 inhib | CYP2C19 act | Measles CPE | CYP2C9 act
CCOC(=O)COc1c(OC)cc(Cl)cc1C1Nc2ccccc2C(=O)N1c1ccccc1 (configuration not stated) | 98.3* | 95.1* | 0 | 4.6 | 0
Cn1c(=O)cc(SCC(=O)Nc2ccccn2)c2ccccc21 | -154.4 | -25.3 | 1.3 | 5.8 | 2.5*
CC12CN3CC(C)(CN(C1)C31C(=O)N(Cc3ccccc3)c3ccccc31)C2=O (configuration not stated) | -7.7 | 1.8 | 1 | x | 1.1
CC(=O)Nc1ccc(S(=O)(=O)N2CCN(c3cc(C)nc4ccccc34)CC2)cc1 | 66.2* | 44.8 | 0.6 | 13.8 | 0.3
CCn1c(SCC(=O)N2CCCC(C)C2)nnc1-c1ccc(S(=O)(=O)N2CCN(C)CC2)cc1 (configuration not stated) | -2.3 | -8.4 | 1.1 | 16.6 | 1
CCn1c(CNc2ccc(F)cc2)nnc1SCC(=O)Nc1ccccc1OC | x | x | x | 5.6 | x
COc1ccc(OCC(O)CN2CCCCCC2)cc1 (configuration not stated) | x | x | x | 24.8 | x
COc1ccc(NCc2nnc(SCC(=O)Nc3cc(C(F)(F)F)ccc3Cl)o2)cc1 | 79.6* | 82.2* | 0.2 | 14.0 | 0.2
Cc1cccc(OCC(=O)NNc2c3ccccc3nc3ccccc23)c1 | -95.2 | 4.8 | 1 | 1.7 | 2*
CCN(CC)CCNC(=O)c1cc2c(=O)n(C)c3ccccc3c2n1C | -1.3 | -8.7 | 1.1 | 40.6* | 1
COc1cc(C2C(C#N)=C(N)Oc3n[nH]c(C)c32)cc2c1OCO2 (configuration not stated) | 63.0* | 54.8* | 0.5 | 5.2 | 0.4
COC(=O)Nc1sc2c(c1C(N)=O)CCCCCC2 | -8.4 | 54.6* | 0.5 | 8.2 | 1.1
CC1CC(C)CN(Cc2nc3c(c(=O)n(C)c(=O)n3C)n2CCN2CCOCC2)C1 (configuration not stated) | 18.7 | 7.1 | 0.9 | 10.6 | 0.8
CCN1C(=O)/C(=C/c2ccc(C)o2)N(C)C1=S | x | x | x | 4.2 | x
O=C1c2ccccc2C(=O)N1CC(O)Cn1nnc2ccccc21 (configuration not stated) | 34.2 | 58.9* | 0.4 | 7.2 | 0.7
COc1ccc(S(=O)(=O)N2CCN(c3ccc(C)cc3C)CC2)cc1OC | 52.1* | 45.7 | 0.5 | 5.4 | 0.5
O=C(Cn1c(=O)n(Cc2ccco2)c(=O)c2c3c(sc21)CCCC3)Nc1ccccc1 | 79.8* | 71.8* | 0.3 | 17.5 | 0.2
COc1cc(OC)cc(C(=O)N[C@H](C(=O)OCC(=O)Nc2ccc(C(N)=O)cc2)C(C)C)c1 | x | x | x | 7.3 | x
CC(C)Cc1ccc(C(C)C(=O)N2CCOCC2)cc1 (configuration not stated) | 66.3* | 21.4 | 0.8 | 9.8 | 0.3
Cc1ccc(CS(=O)(=O)c2ccccc2-c2nnc(-c3ccc(Cl)cc3)o2)cc1 | 90.7* | 43.6 | 0.6 | 4.2 | 0.1
CC(Sc1nc(N2CCOCC2)nc(N2CCOCC2)n1)C(=O)Nc1ccccc1 (configuration not stated) | 79.3* | 32.0 | 0.7 | 11.1 | 0.2
COc1cc(/C=N/NC(=O)COc2cccc(F)c2)ccc1OS(=O)(=O)c1ccc(C)cc1 | x | x | x | 6.5 | x
CC(C)CC(=O)Nc1cccc(-c2nc3ccccc3o2)c1 | 74.3* | 28.8 | 0.7 | 6.7 | 0.3
O=C1NCCN1Cc1ccccc1 | 6.0 | -1.9 | 1 | 9.2 | 0.9

Source: PubChem (several laboratories)
